The source made the active and inactive calls.
How the values were obtained:
Albumin (Bos taurus) = Albumin (Bos taurus) (UniProt P02769); experiment: bovine serum albumin binders on microarray, profiling panel, artefact control for SMM control protein annotation, biochemical, small-molecule microarray, Alexa647 label, 635/667 nm fluorescence (AID 1118); settings: BSA-A647 binding, fluorescence 635 nm, higher = more signal;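 further: score merges 667 nm emission intensity and signal-to-noise per printed compound spot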
Sequence of Albumin (Bos taurus) (P02769 whole entry, looked up): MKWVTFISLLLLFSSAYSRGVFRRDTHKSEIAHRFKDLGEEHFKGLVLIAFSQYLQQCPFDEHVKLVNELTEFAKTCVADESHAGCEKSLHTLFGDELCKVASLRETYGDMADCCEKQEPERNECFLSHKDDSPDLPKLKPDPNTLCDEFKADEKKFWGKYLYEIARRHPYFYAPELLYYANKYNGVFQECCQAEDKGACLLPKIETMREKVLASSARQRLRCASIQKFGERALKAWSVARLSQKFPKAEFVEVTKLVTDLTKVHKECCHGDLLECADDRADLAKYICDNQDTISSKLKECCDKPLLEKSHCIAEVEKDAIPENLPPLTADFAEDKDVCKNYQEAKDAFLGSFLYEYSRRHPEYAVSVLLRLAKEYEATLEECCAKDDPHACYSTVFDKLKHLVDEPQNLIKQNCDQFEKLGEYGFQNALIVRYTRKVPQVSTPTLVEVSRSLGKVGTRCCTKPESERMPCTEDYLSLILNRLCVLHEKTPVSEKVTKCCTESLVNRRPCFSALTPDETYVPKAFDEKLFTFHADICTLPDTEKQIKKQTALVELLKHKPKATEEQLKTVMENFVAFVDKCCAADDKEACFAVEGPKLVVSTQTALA

[1] = small-molecule microarray binders of probe aXIP, primary screen, biochemical, NeuroSMM set, 635/667 nm fluorescence (AID 1119); settings: higher = more signal, called active from +8 up or from −8 down;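 further: probe is the protein aXip251-270 applied at 1 µg/mL to compound-printed slides; binding of probe to printed compounds measured as 667 nm fluorescence plus signal to noise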
[2] = small-molecule binders of probe aNOTCH3, primary screen, biochemical, small-molecule microarray, 635/667 nm fluorescence (AID 1120); settings: higher = more signal;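 further: probe is a biotin-tagged antibody raised against NOTCH3 rather than NOTCH3 protein; score merges spot fluorescence near 667 nm with spot signal to noise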
[3] = small-molecule binders of probe aNOTCH2, primary screen, biochemical, small-molecule microarray, 635/667 nm fluorescence (AID 1121); settings: higher = more signal;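 further: score merges feature fluorescence read at 667 nm with its signal to noise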
[4] = target: Carbonic anhydrase 2 (Homo sapiens) (UniProt P00918); experiment: CAII small-molecule binders, profiling panel, biochemical, small-molecule microarray, Alexa647-labelled CAII (AID 1122); settings: CAII-A647 binding fluorescence, higher = more signal
[5] = COS7 lysate on small-molecule microarray, probe aHis, 635 nm (AID 1123); settings: COS7 cell lysate, fluorescence, higher = more signal;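 further: z-score combines 667nm fluorescence intensity with signal-to-noise per printed compound spot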
[6] = compound binding in COS7 lysate, probe aLAP1, primary screen, cell lysate, small-molecule microarray (AID 1124); settings: probe aLAP1, fluorescence, higher = more signal;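 further: lysate comes from COS7 cells expressing LAP1 and is applied at 0.3 µg/mL; score merges spot fluorescence near 667 nm with signal-to-noise over triplicate slides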
Sam68 (KHDRBS1) = experiment: Sam68 small-molecule binders, primary screen, biochemical, small-molecule microarray, 635 nm fluorescence (AID 1125); settings: small-molecule microarray binding, higher = more signal;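 further: score merges 667 nm channel intensity with signal to noise over triplicate slides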
[7] = system: Chordin-like protein 2 (CHRDL2); experiment: CHRDL2 small-molecule binders, primary screen, biochemical, small-molecule microarray, 635 nm fluorescence (AID 1126); settings: small-molecule microarray binding, fluorescence 635 nm; higher = more signal;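 further: printed compound slides probed with Chrdl2 protein at 4 µg/mL for 1 h at 4 C; score merges 667 nm emission intensity with signal to noise over three replicate slides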
[8] = target: Concanavalin-A (Canavalia ensiformis) (UniProt P02866); experiment: ConA small-molecule binders, primary screen, artefact control for SMM control protein annotation, biochemical, small-molecule microarray, Alexa647 label, 635 nm (AID 1127); settings: ConA-A647 binding fluorescence, higher = more signal;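 further: z combines 667 nm emission intensity with signal-to-noise across three replicate slides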
Sequence of Concanavalin-A (Canavalia ensiformis) (P02866 whole entry, looked up): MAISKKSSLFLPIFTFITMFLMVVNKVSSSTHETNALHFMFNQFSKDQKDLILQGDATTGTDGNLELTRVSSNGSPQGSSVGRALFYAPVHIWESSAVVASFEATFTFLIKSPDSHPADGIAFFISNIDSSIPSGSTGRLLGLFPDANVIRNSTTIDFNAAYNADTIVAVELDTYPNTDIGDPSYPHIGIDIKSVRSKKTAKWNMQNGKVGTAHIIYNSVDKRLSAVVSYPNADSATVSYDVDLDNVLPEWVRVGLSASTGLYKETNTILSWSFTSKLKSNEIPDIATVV

| SMILES | composite z-score (Albumin (Bos taurus)) | composite Z-score [1] | composite z-score [2] | composite z-score [3] | composite z-score [4] | composite z-score [5] | composite z-score [6] | composite z-score (Sam68 (KHDRBS1)) | composite z-score [7] | composite z-score [8] |
| --- | --- | --- | --- | --- | --- | --- | --- | --- | --- | --- |
| COc1ccc(C(O)C2C=CC3C(=O)N(c4ccccc4)C(=O)C3N2Nc2ccc(C(C)C)cc2)cc1OCc1ccccc1 (stereo not given) | 0.895 | 0.868 (inactive) | 0.307 | 0.194 | 0.576 | 1.78 | 0.902 | 1.33 | -0.443 | 1.12 |
| COCCCNC(=O)[C@@]1(Cc2ccccc2N=[N+]=[N-])N=C(c2ccc(OCCCO)cc2)O[C@H]1c1ccccc1N=[N+]=[N-] | 0.964 | 0.328 (inactive) | 0.386 | 0.149 | 0.58 | 2.76 | 0.889 | 1.29 | -0.0927 | 1.1 |
| COc1ccc([C@H]2OC[C@@H]3CC4(CC=CC4)C(=O)N32)cc1 | -0.505 | 0.544 (inactive) | 0.146 | -0.0662 | 0.278 | 0.383 | -0.129 | 0.964 | 1.54 | -0.572 |
| CCOC(=O)C[C@H]1[C@H](OC(=O)Cc2ccc3c(c2)OCO3)[C@@H](NC(=O)c2ccc3ccccc3c2)c2cc(OCCCO)ccc2N1C(=O)c1ccccc1 | 0.601 | -0.0185 (inactive) | -0.0077 | -0.14 | 0.32 | 1.04 | 0.186 | 1.09 | 0.308 | 0.541 |
| COC(=O)[C@@]1(Cc2ccc(OC)cc2)[C@H]2c3cc(C(=O)N4CCCC4)n(Cc4ccc(OC)c(OC)c4)c3C[C@H]2CN1C(=O)c1ccccc1 | 1.08 | 0.983 (inactive) | 1.28 | 0.852 | 0.592 | 2.74 | 0.601 | 1.3 | 0.206 | 1.14 |
| CCCCN1CC=CC23O[C@@H]4/C=C\CCC(C)OC(=O)C4[C@H]2C(=O)N(CCCCCO)[C@@H]3C1=O (stereo not given in full) | -1.05 | 0.114 (inactive) | -0.422 | -0.126 | 0.867 | -0.427 | 1.34 | -0.287 | -1.4 | -1.09 |
| C=CCOC(=O)[C@H]1[C@@H]2C(=O)O[C@@H](c3ccccc3)[C@@H](c3ccccc3)N2[C@@H](c2ccc(OCCOC(=O)[C@H]3C[C@H]4C(=O)N5CCC[C@H]5C(=O)N4[C@H]3c3ccc(O)cc3)cc2)[C@]12C(=O)Nc1ccccc12 | -1.36 | 0.171 (inactive) | 0.141 | -0.0928 | 0.576 | 2.25 | 0.793 | 1.32 | 1.25 | 1.11 |
| Cc1ccc(C(C)CC(O)C2C=CC3C(=O)N(c4ccccc4)C(=O)C3N2Nc2ccc([N+](=O)[O-])cc2)o1 (stereo not given) | 0.861 | -0.608 (inactive) | 0.222 | 0.0129 | 0.788 | 1.96 | 0.67 | 1.32 | 0.595 | 0.977 |
| CN1C2C=C(CCCO)C(C3C(=O)N(C(N)=O)C(=O)C32)C1c1ccc(CN2CCCC2)cc1 (stereo not given) | -1.07 | -0.275 (inactive) | -0.326 | -0.152 | -0.452 | -0.0732 | -0.579 | -1.18 | -0.686 | -0.34 |
| CCCCc1cn(C[C@H](Cc2ccccc2)NC(=O)N[C@H](CO)CCc2oc(C(C)=O)c(C(=O)OC)c2C(=O)OC)nn1 | 0.25 | 0.119 (inactive) | 0.328 | -0.12 | 0.151 | 0.607 | 0.0969 | 1.25 | 0.756 | 0.859 |
| C=CC[C@]12N=C(c3ccc(OCCCO)cc3)O[C@H]1c1ccccc1N(Cc1ccccc1)C2=O | -0.0059 | 1.2 (inactive) | 0.0225 | -0.078 | 0.669 | 2.12 | 0.38 | 0.98 | 0.317 | 0.385 |
| COC(=O)C=C(CC(O)c1cccc(Cl)c1)OC (stereo not given) | 1.04 | 1.22 (inactive) | 0.936 | 0.436 | 0.811 | 0.461 | 1.02 | 0.0579 | 0.091 | -0.115 |
| O=C1C2C=CC(C(O)c3ccc(F)cc3)N(Nc3ccccc3F)C2C(=O)N1c1ccccc1 (stereo not given) | 0.983 | 0.482 (inactive) | 0.323 | -0.0194 | 0.823 | 3.13 | -0.0953 | 1.13 | -0.868 | 0.493 |
| O=C1NCC(=O)N2[C@@H]1C[C@@H](C(=O)O)[C@H]2c1cccc(OCCO)c1 | -0.175 | 10.2 (active) | 2.12 | 1.12 | 0.628 | 5.25 | 1.03 | 1.33 | 1.6 | 0.945 |
| CCCCCC1=C2CNC(CCC)(C(=O)OC)C=C2C(C)C1=O (stereo not given) | 0.912 | 0.956 (inactive) | 0.227 | 0.153 | 0.698 | 1.61 | 0.448 | 0.273 | -0.723 | 0.236 |
| COCCCNC(=O)C1N=C(c2ccc(OCCCO)cc2)N(c2ccccc2)O1 (stereo not given) | 0.107 | -0.442 (inactive) | 0.0836 | -0.112 | 0.778 | 0.388 | -0.193 | 1.3 | -0.289 | 1.04 |
| COC(=O)[C@@]1(Cc2ccc(OC)cc2)[C@H]2c3cc(C(=O)N(C)C)n(Cc4cccc5ccccc45)c3C[C@H]2CN1C(=O)c1ccccc1 | 1.02 | 0.0388 (inactive) | 0.726 | 0.624 | 0.753 | 3.03 | 0.506 | 0.432 | 0.0735 | 0.976 |

— PubChem BioAssay
